Data from the supplement of paper PMC6607015.
Where a name gives a salt, the structure may show the parent alone.

Experiments:
Conditions in all cases: compound concentration in added solution (µM; 5 µl added to 20 µl cells): 10; 18 h
A431 [1] = test: LBPA endosome anti-LBPA integrated intensity (sum per cell), Z-score; higher = more LBPA staining
Method in brief: (§1)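 The data are Z-scores, normalised in AcuityXpress, of integrated LBPA or filipin intensity in each cell, either whole-cell or restricted to LBPA endosomes. HeLa MZ or A431 cells, 3,500 per well in 20 µl, were seeded onto 5 µl of 10 µM compound solution in duplicate 384-well plates and incubated 18 h. Fixed cells were stained and imaged, with intensities extracted by MetaXpress segmentation.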

HeLa MZ [2] = test: as above
Method in brief: as §1

A431 [3] = test: whole-cell filipin (free cholesterol) integrated intensity, Z-score; higher = more cholesterol staining
Method in brief: as §1

HeLa MZ [4] = test: as above
Method in brief: as §1

A431 [5] = test: filipin (cholesterol) integrated intensity within LBPA endosomes, Z-score; higher = more cholesterol in LBPA endosomes
Method in brief: as §1

HeLa MZ [6] = test: as above
Method in brief: as §1

Q: With `CC(N)C12CC3CC(CC(C3)C1)C2` (stereo not drawn) [Rimantadine Hydrochloride] as the compound, how does the “LBPA endosome anti-LBPA integrated intensity (z-score)” value (A431 [1]) read?
A: -0.677

Q: What about the “LBPA endosome anti-LBPA integrated intensity (z-score)” value (HeLa MZ [2]) of the same compound?
A: -0.134

Q: And the “whole-cell filipin (z-score)” value (A431 [3])?
A: -0.496

Q: What about the “whole-cell filipin (z-score)” value (HeLa MZ [4]) of the same compound?
A: 0.106

Q: And the “filipin (z-score)” value (A431 [5])?
A: -0.59

Q: And the “filipin (z-score)” value (HeLa MZ [6])?
A: -0.56

Q: `CC1(C)S[C@@H]2[C@H](NC(=O)[C@H](N)c3ccccc3)C(=O)N2[C@H]1C(=O)O` [Ampicillin trihydrate] was tested. Which “LBPA endosome anti-LBPA integrated intensity (z-score)” value (A431 [1]) did it give?
A: -0.606

Q: And the “LBPA endosome anti-LBPA integrated intensity (z-score)” value (HeLa MZ [2])?
A: -0.403

Q: What about the “whole-cell filipin (z-score)” value (A431 [3]) of the same compound?
A: -0.896

Q: What about the “whole-cell filipin (z-score)” value (HeLa MZ [4]) of the same compound?
A: -0.707

Q: What about the “filipin (z-score)” value (A431 [5]) of the same compound?
A: -0.569

Q: And the “filipin (z-score)” value (HeLa MZ [6])?
A: -0.702

Q: Which “LBPA endosome anti-LBPA integrated intensity (z-score)” value (A431 [1]) does the source give for `CCOC(=O)C1=C(C)NC(C)=C(C(=O)OCC)C1c1ccccc1/C=C/C(=O)OC(C)(C)C` [Lacidipine] here?
A: 0.359

Q: What about the “LBPA endosome anti-LBPA integrated intensity (z-score)” value (HeLa MZ [2]) of the same compound?
A: 1.4

Q: And the “whole-cell filipin (z-score)” value (A431 [3])?
A: 0.71

Q: And the “whole-cell filipin (z-score)” value (HeLa MZ [4])?
A: 1.28

Q: What about the “filipin (z-score)” value (A431 [5]) of the same compound?
A: 0.446

Q: What about the “filipin (z-score)” value (HeLa MZ [6]) of the same compound?
A: 0.927

Q: `CCCCOC(=O)c1ccc(N)cc1` [Butamben] was tested. Which “LBPA endosome anti-LBPA integrated intensity (z-score)” value (A431 [1]) did it give?
A: -0.33

Q: What about the “LBPA endosome anti-LBPA integrated intensity (z-score)” value (HeLa MZ [2]) of the same compound?
A: 0.449

Q: What about the “whole-cell filipin (z-score)” value (A431 [3]) of the same compound?
A: -0.437

Q: And the “whole-cell filipin (z-score)” value (HeLa MZ [4])?
A: -0.221

Q: And the “filipin (z-score)” value (A431 [5])?
A: -0.356

Q: And the “filipin (z-score)” value (HeLa MZ [6])?
A: -0.552

Q: `CCN1CCCC1CNC(=O)c1cc(S(N)(=O)=O)ccc1OC` (stereo not drawn) [Sulpiride] was tested. Which “LBPA endosome anti-LBPA integrated intensity (z-score)” value (A431 [1]) did it give?
A: -0.472

Q: What about the “LBPA endosome anti-LBPA integrated intensity (z-score)” value (HeLa MZ [2]) of the same compound?
A: -0.315

Q: And the “whole-cell filipin (z-score)” value (A431 [3])?
A: -0.817

Q: What about the “whole-cell filipin (z-score)” value (HeLa MZ [4]) of the same compound?
A: -0.434

Q: And the “filipin (z-score)” value (A431 [5])?
A: -0.518

Q: And the “filipin (z-score)” value (HeLa MZ [6])?
A: -0.501

Q: How did the “LBPA endosome anti-LBPA integrated intensity (z-score)” value (A431 [1]) turn out when `Cc1cccc(C)c1NC(=O)C(C)N` (stereo not drawn) [Tocainide hydrochloride] was run?
A: -0.343

Q: And the “LBPA endosome anti-LBPA integrated intensity (z-score)” value (HeLa MZ [2])?
A: -0.526

Q: And the “whole-cell filipin (z-score)” value (A431 [3])?
A: 0.139

Q: And the “whole-cell filipin (z-score)” value (HeLa MZ [4])?
A: -0.393

Q: And the “filipin (z-score)” value (A431 [5])?
A: -0.431

Q: And the “filipin (z-score)” value (HeLa MZ [6])?
A: -0.603

Q: Which results are given for `Cn1c(=O)c2c(ncn2CC2OCCO2)n(C)c1=O` [Doxofylline]?
A: LBPA endosome anti-LBPA integrated intensity (z-score) (A431 [1]): -0.341; LBPA endosome anti-LBPA integrated intensity (z-score) (HeLa MZ [2]): 0.313; whole-cell filipin (z-score) (A431 [3]): -0.207; whole-cell filipin (z-score) (HeLa MZ [4]): -0.159; filipin (z-score) (A431 [5]): -0.416; filipin (z-score) (HeLa MZ [6]): -0.528

Q: How did the “LBPA endosome anti-LBPA integrated intensity (z-score)” value (A431 [1]) turn out when `NC(=O)N1c2ccccc2C=Cc2ccccc21` [Carbamazepine] was run?
A: -0.439

Q: What about the “LBPA endosome anti-LBPA integrated intensity (z-score)” value (HeLa MZ [2]) of the same compound?
A: -0.106

Q: And the “whole-cell filipin (z-score)” value (A431 [3])?
A: -0.553

Q: And the “whole-cell filipin (z-score)” value (HeLa MZ [4])?
A: -0.708

Q: What about the “filipin (z-score)” value (A431 [5]) of the same compound?
A: -0.587

Q: And the “filipin (z-score)” value (HeLa MZ [6])?
A: -0.687

Q: Which results are given for `Cn1nnnc1SCC1=C(C(=O)O)N2C(=O)[C@@H](NC(=O)[C@H](O)c3ccccc3)[C@H]2SC1` [Cefamandole sodium salt]?
A: LBPA endosome anti-LBPA integrated intensity (z-score) (A431 [1]): -0.486; LBPA endosome anti-LBPA integrated intensity (z-score) (HeLa MZ [2]): -0.416; whole-cell filipin (z-score) (A431 [3]): -0.496; whole-cell filipin (z-score) (HeLa MZ [4]): 0.0398; filipin (z-score) (A431 [5]): -0.431; filipin (z-score) (HeLa MZ [6]): -0.551

Q: For `COc1cc(-c2ccc(=O)[nH]n2)ccc1OC(F)F` [Zardaverine], which “LBPA endosome anti-LBPA integrated intensity (z-score)” value (A431 [1]) is on record?
A: -0.319

Q: And the “LBPA endosome anti-LBPA integrated intensity (z-score)” value (HeLa MZ [2])?
A: 0.0365

Q: And the “whole-cell filipin (z-score)” value (A431 [3])?
A: 0.286

Q: What about the “whole-cell filipin (z-score)” value (HeLa MZ [4]) of the same compound?
A: 0.356

Q: What about the “filipin (z-score)” value (A431 [5]) of the same compound?
A: -0.298

Q: And the “filipin (z-score)” value (HeLa MZ [6])?
A: -0.332

Q: `c1cnc(N2CCN(Cc3ccc4c(c3)OCO4)CC2)nc1` [Piribedil hydrochloride] was tested. Which “LBPA endosome anti-LBPA integrated intensity (z-score)” value (A431 [1]) did it give?
A: 0.161

Q: What about the “LBPA endosome anti-LBPA integrated intensity (z-score)” value (HeLa MZ [2]) of the same compound?
A: 1.95

Q: What about the “whole-cell filipin (z-score)” value (A431 [3]) of the same compound?
A: 0.544

Q: And the “whole-cell filipin (z-score)” value (HeLa MZ [4])?
A: 1.93

Q: What about the “filipin (z-score)” value (A431 [5]) of the same compound?
A: -0.00283

Q: And the “filipin (z-score)” value (HeLa MZ [6])?
A: 1.55

Q: Which “LBPA endosome anti-LBPA integrated intensity (z-score)” value (A431 [1]) does the source give for `CCC(=O)O[C@]1(C(=O)CCl)[C@@H](C)C[C@H]2[C@@H]3CCC4=CC(=O)C=C[C@]4(C)[C@@]3(F)[C@@H](O)C[C@@]21C` [Clobetasol propionate] here?
A: -0.343

Q: And the “LBPA endosome anti-LBPA integrated intensity (z-score)” value (HeLa MZ [2])?
A: -0.845

Q: And the “whole-cell filipin (z-score)” value (A431 [3])?
A: 0.00699

Q: And the “whole-cell filipin (z-score)” value (HeLa MZ [4])?
A: -0.332

Q: What about the “filipin (z-score)” value (A431 [5]) of the same compound?
A: -0.266

Q: And the “filipin (z-score)” value (HeLa MZ [6])?
A: -0.465

Q: Which results are given for `Clc1cnccn1` [2-Chloropyrazine]?
A: LBPA endosome anti-LBPA integrated intensity (z-score) (A431 [1]): -0.346; LBPA endosome anti-LBPA integrated intensity (z-score) (HeLa MZ [2]): -0.401; whole-cell filipin (z-score) (A431 [3]): 0.139; whole-cell filipin (z-score) (HeLa MZ [4]): -0.365; filipin (z-score) (A431 [5]): -0.401; filipin (z-score) (HeLa MZ [6]): -0.492

Q: Which “LBPA endosome anti-LBPA integrated intensity (z-score)” value (A431 [1]) does the source give for `Cc1ccc2c(c1)c1c3n2CCNC3CCC1` (stereo not drawn) [Pirlindole mesylate] here?
A: 0.0753

Q: What about the “LBPA endosome anti-LBPA integrated intensity (z-score)” value (HeLa MZ [2]) of the same compound?
A: 0.024

Q: And the “whole-cell filipin (z-score)” value (A431 [3])?
A: 0.654

Q: And the “whole-cell filipin (z-score)” value (HeLa MZ [4])?
A: 0.474

Q: And the “filipin (z-score)” value (A431 [5])?
A: 0.437

Q: And the “filipin (z-score)” value (HeLa MZ [6])?
A: 0.263

Q: For `Cc1cn([C@H]2C=C[C@@H](CO)O2)c(=O)[nH]c1=O` [Stavudine], which “LBPA endosome anti-LBPA integrated intensity (z-score)” value (A431 [1]) is on record?
A: -0.301

Q: And the “LBPA endosome anti-LBPA integrated intensity (z-score)” value (HeLa MZ [2])?
A: 0.24

Q: And the “whole-cell filipin (z-score)” value (A431 [3])?
A: 0.0526

Q: And the “whole-cell filipin (z-score)” value (HeLa MZ [4])?
A: 0.186

Q: And the “filipin (z-score)” value (A431 [5])?
A: -0.48

Q: What about the “filipin (z-score)” value (HeLa MZ [6]) of the same compound?
A: -0.475

Q: Which “LBPA endosome anti-LBPA integrated intensity (z-score)” value (A431 [1]) does the source give for `CN1C(C(=O)Nc2ccccn2)=C(O)c2sccc2S1(=O)=O` [Tenoxicam] here?
A: -0.541

Q: What about the “LBPA endosome anti-LBPA integrated intensity (z-score)” value (HeLa MZ [2]) of the same compound?
A: -0.303

Q: What about the “whole-cell filipin (z-score)” value (A431 [3]) of the same compound?
A: -0.432

Q: And the “whole-cell filipin (z-score)” value (HeLa MZ [4])?
A: -0.0776

Q: And the “filipin (z-score)” value (A431 [5])?
A: -0.522

Q: And the “filipin (z-score)” value (HeLa MZ [6])?
A: -0.391

Q: What does the source list for `C=CC[N@@+]12CC[C@@]34c5ccccc5N5/C=C6/[C@H]7C[C@H]8[C@@]9(CC[N@@+]8(CC=C)C/C7=C/CO)c7ccccc7N(/C=C(/[C@@H](C[C@@H]31)/C(=C\CO)C2)[C@H]54)[C@@H]69` [Alcuronium chloride]?
A: LBPA endosome anti-LBPA integrated intensity (z-score) (A431 [1]): -0.441; LBPA endosome anti-LBPA integrated intensity (z-score) (HeLa MZ [2]): -0.288; whole-cell filipin (z-score) (A431 [3]): 0.269; whole-cell filipin (z-score) (HeLa MZ [4]): 2.33; filipin (z-score) (A431 [5]): -0.417; filipin (z-score) (HeLa MZ [6]): -0.254

Q: For `COCCCC/C(=N\OCCN)c1ccc(C(F)(F)F)cc1` [Fluvoxamine maleate], which “LBPA endosome anti-LBPA integrated intensity (z-score)” value (A431 [1]) is on record?
A: 0.482

Q: And the “LBPA endosome anti-LBPA integrated intensity (z-score)” value (HeLa MZ [2])?
A: 2.11

Q: And the “whole-cell filipin (z-score)” value (A431 [3])?
A: 1.69

Q: And the “whole-cell filipin (z-score)” value (HeLa MZ [4])?
A: 0.282

Q: What about the “filipin (z-score)” value (A431 [5]) of the same compound?
A: 0.839

Q: What about the “filipin (z-score)” value (HeLa MZ [6]) of the same compound?
A: 0.935
